# Measured values taken from paper PMC7862700, “An all-to-all approach to the identification of sequence-specific readers for epigenetic DNA modifications on cytosine”.
# Experiments:
# Test in all cases: DAPPL (digital affinity profiling via proximity ligation, sequencing); 10 mM Tris-HCl pH 7.5, 50 mM NaCl, 1 mM DTT, 4% glycerol, room temperature, 30 min; GST-TFs on glutathione beads, 16-mer random dsDNA library, 0.1% formaldehyde crosslink after washing; high values mean tight binding
# FLI1 = target: T1, FLI1 (Homo sapiens, UniProt Q01543 1-452); conditions: protein: recombinant; tags: N-terminal GST; dsDNA, one strand shown
# T1 sequence: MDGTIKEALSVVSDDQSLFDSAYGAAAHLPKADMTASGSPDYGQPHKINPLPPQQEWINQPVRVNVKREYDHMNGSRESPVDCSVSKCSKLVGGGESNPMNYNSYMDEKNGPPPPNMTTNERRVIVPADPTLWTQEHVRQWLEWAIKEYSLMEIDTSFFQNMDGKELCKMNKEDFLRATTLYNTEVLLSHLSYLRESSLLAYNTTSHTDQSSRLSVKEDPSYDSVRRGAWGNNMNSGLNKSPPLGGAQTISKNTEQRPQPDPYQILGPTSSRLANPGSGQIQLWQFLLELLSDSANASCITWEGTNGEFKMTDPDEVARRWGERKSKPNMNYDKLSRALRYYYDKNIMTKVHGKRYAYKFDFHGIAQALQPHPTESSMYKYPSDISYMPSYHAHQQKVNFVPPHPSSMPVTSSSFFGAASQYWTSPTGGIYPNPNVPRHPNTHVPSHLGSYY
# Outline: (§1)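 Human transcription factors fused to GST were expressed in yeast, captured on glutathione beads, given DNA barcodes and pooled with a GST-only negative control. Pools were incubated with 200 nmole of a 16-mer random double-stranded DNA library in Tris/NaCl/DTT/glycerol buffer at room temperature for 30 min. They were then washed, crosslinked with 0.1% formaldehyde, proximity-ligated (BsaI/T4 ligase, 1 h, 37 °C), PCR-amplified and sequenced on an Illumina NextSeq500. Binding signal is each 6-mer's read frequency for a factor divided by its frequency for the GST control.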
# ELK1 = target: T2, ELK1 (Homo sapiens, UniProt P19419 1-428); conditions: protein: recombinant; tags: N-terminal GST; dsDNA, one strand shown
# T2 sequence: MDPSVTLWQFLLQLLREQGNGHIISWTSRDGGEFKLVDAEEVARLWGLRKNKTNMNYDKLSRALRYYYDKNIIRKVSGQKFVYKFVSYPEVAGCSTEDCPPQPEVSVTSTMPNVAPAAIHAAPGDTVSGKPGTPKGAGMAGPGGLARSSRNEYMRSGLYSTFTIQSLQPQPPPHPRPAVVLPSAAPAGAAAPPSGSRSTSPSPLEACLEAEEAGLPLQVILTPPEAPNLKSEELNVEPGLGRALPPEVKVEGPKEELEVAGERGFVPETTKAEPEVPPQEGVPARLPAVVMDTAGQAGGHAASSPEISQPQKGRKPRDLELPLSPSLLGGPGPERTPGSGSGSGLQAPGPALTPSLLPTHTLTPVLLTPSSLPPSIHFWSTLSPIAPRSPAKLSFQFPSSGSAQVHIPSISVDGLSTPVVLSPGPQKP
# Outline: as §1
# GABPA = target: T3, GABPA (Homo sapiens, UniProt Q06546 1-454); conditions: protein: recombinant; tags: N-terminal GST; dsDNA, one strand shown
# T3 sequence: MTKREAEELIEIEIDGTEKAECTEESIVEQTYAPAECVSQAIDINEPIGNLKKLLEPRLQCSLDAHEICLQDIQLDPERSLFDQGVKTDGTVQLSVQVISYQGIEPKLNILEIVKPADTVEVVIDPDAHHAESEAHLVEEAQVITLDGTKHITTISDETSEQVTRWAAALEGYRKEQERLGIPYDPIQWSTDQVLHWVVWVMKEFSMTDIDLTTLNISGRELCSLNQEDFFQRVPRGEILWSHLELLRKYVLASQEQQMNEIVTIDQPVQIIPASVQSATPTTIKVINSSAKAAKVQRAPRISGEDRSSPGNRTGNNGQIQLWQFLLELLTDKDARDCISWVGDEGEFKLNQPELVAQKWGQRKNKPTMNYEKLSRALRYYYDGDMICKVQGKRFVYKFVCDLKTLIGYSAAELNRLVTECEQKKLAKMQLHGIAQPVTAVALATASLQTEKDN
# Outline: as §1
# ERG = target: T4, ERG (Homo sapiens, UniProt P11308 1-479); conditions: protein: recombinant; tags: N-terminal GST; dsDNA, one strand shown
# T4 sequence: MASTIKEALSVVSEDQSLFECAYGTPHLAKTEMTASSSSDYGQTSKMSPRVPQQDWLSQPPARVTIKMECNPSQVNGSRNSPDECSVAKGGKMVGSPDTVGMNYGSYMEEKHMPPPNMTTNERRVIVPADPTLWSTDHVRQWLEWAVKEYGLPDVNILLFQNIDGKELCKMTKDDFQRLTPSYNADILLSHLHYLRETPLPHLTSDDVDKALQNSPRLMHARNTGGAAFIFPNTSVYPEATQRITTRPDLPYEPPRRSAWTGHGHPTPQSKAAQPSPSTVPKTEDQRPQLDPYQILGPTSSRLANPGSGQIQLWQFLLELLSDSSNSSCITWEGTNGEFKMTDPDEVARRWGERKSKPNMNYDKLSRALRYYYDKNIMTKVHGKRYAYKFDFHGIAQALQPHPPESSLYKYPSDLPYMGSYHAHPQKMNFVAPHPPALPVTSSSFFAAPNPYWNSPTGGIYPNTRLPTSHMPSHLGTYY
# Outline: as §1
# ELF1 = ELF1 (Homo sapiens, UniProt P32519 1-619); conditions: protein: recombinant; tags: N-terminal GST; dsDNA, one strand shown
# Outline: as §1
# EHF = target: T5, EHF (Homo sapiens, UniProt Q9NZC4 1-300); conditions: protein: recombinant; tags: N-terminal GST; dsDNA, one strand shown
# T5 sequence: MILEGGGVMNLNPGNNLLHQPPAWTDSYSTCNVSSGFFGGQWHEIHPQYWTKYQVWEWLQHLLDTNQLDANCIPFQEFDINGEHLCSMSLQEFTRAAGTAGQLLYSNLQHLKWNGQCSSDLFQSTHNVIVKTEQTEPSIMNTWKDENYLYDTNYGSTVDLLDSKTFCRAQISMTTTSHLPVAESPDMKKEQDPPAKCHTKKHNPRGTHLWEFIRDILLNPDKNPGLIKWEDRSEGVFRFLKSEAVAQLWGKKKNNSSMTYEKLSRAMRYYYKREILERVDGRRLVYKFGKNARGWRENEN
# Outline: as §1
# SPI1 = SPI1 (Homo sapiens, UniProt P17947 1-270); conditions: protein: recombinant; tags: N-terminal GST; dsDNA, one strand shown
# Outline: as §1
# SPIB = SPIB (Homo sapiens, UniProt Q01892 1-262); conditions: protein: recombinant; tags: N-terminal GST; dsDNA, one strand shown
# Outline: as §1
# ELK3 = target: T6, ELK3 (Homo sapiens, UniProt P41970 1-407); conditions: protein: recombinant; tags: N-terminal GST; dsDNA, one strand shown
# T6 sequence: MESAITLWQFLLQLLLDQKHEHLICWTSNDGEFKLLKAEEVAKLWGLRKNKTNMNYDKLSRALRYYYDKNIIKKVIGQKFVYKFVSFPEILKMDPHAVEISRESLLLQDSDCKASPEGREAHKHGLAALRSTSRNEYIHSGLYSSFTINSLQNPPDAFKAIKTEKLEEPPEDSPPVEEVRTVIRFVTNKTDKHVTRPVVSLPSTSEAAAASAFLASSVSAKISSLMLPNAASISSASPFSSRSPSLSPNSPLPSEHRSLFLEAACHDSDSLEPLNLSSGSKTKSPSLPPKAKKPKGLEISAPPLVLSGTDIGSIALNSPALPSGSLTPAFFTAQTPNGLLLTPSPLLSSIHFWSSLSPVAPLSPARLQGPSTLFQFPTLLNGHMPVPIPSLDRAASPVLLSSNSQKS
# Outline: as §1
# FEV = target: T7, FEV (Homo sapiens, UniProt Q99581 1-238); conditions: protein: recombinant; tags: N-terminal GST; dsDNA, one strand shown
# T7 sequence: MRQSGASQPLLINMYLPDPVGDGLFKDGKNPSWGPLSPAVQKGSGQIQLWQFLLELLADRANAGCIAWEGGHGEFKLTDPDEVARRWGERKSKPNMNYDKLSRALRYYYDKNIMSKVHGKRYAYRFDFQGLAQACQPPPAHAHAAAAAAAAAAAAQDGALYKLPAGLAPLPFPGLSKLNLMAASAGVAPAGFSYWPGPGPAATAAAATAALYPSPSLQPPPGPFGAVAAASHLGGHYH
# Outline: as §1
# ETV5 = ETV5 (Homo sapiens, UniProt P41161 1-510); conditions: protein: recombinant; tags: N-terminal GST; dsDNA, one strand shown
# Outline: as §1
# HSF1 = HSF1 (Homo sapiens, UniProt Q00613 1-529); conditions: protein: recombinant; tags: N-terminal GST; chain copies: 3; dsDNA, one strand shown
# Outline: as §1
# SPIC = target: T8, SPIC (Homo sapiens, UniProt Q8N5J4 1-248); conditions: protein: recombinant; tags: N-terminal GST; dsDNA, one strand shown
# T8 sequence: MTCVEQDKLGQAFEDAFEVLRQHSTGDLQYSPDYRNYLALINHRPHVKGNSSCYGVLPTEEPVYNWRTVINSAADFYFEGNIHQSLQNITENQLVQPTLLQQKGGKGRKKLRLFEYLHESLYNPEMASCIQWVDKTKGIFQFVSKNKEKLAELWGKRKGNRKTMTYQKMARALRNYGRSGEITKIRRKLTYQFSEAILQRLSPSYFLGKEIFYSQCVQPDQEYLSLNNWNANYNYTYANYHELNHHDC
# Outline: as §1
# ELF4 = ELF4 (Homo sapiens, UniProt Q99607 1-663); conditions: protein: recombinant; tags: N-terminal GST; dsDNA, one strand shown
# Outline: as §1
# ELK4 = target: T9, ELK4 (Homo sapiens, UniProt P28324-2 1-405); conditions: protein: recombinant; tags: N-terminal GST; dsDNA, one strand shown
# T9 sequence: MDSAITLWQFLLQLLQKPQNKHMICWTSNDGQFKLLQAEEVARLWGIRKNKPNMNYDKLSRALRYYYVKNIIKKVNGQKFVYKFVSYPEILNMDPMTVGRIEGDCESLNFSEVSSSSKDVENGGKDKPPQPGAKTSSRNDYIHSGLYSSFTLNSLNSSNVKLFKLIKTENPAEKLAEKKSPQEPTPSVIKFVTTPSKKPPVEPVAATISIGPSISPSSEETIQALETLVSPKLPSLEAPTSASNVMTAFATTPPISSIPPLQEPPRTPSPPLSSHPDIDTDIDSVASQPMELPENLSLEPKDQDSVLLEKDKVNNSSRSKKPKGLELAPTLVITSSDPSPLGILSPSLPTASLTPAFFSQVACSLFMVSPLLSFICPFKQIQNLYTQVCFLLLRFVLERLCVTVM
# Outline: as §1
# ETV2 = target: T10, ETV2 (Homo sapiens, UniProt O00321 1-342); conditions: protein: recombinant; tags: N-terminal GST; dsDNA, one strand shown
# T10 sequence: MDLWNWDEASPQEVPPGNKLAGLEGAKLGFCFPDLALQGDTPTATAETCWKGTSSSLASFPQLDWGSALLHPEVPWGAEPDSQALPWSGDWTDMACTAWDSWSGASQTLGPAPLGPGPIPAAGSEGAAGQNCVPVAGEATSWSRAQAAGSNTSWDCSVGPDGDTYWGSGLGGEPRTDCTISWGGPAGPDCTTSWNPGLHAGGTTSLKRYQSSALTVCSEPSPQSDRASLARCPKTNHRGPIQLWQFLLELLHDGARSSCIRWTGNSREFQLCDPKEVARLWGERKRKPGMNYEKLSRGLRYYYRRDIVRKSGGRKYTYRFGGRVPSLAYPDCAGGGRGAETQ
# Outline: as §1
# ELF3 = target: T11, ELF3 (Homo sapiens, UniProt P78545 1-371); conditions: protein: recombinant; tags: N-terminal GST; dsDNA, one strand shown
# T11 sequence: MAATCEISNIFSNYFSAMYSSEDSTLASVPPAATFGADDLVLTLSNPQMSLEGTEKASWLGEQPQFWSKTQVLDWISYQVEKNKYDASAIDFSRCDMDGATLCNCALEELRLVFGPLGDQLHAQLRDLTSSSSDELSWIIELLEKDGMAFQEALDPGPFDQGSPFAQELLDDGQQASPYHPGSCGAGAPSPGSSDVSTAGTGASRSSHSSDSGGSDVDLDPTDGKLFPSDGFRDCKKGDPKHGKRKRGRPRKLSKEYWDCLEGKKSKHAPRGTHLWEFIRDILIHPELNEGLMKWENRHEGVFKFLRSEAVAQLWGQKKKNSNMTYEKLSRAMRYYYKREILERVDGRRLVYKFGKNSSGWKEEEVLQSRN
# Outline: as §1
# CRX = CRX (Homo sapiens, UniProt O43186 1-299); conditions: protein: recombinant; tags: N-terminal GST; dsDNA, one strand shown
# Outline: as §1
# ETV1 = ETV1 (Homo sapiens, UniProt P50549 1-477); conditions: protein: recombinant; tags: N-terminal GST; dsDNA, one strand shown
# Outline: as §1
# Chain of CRX (O43186 whole entry): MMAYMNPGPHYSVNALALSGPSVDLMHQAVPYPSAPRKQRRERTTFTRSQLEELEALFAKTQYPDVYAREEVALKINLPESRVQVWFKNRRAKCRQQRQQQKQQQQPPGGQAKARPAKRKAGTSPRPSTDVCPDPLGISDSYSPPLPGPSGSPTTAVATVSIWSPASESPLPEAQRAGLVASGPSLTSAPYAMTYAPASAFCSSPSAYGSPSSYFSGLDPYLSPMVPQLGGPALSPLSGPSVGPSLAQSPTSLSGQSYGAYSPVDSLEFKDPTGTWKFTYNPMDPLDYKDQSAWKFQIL
# Chain of ELF4 (Q99607 whole entry): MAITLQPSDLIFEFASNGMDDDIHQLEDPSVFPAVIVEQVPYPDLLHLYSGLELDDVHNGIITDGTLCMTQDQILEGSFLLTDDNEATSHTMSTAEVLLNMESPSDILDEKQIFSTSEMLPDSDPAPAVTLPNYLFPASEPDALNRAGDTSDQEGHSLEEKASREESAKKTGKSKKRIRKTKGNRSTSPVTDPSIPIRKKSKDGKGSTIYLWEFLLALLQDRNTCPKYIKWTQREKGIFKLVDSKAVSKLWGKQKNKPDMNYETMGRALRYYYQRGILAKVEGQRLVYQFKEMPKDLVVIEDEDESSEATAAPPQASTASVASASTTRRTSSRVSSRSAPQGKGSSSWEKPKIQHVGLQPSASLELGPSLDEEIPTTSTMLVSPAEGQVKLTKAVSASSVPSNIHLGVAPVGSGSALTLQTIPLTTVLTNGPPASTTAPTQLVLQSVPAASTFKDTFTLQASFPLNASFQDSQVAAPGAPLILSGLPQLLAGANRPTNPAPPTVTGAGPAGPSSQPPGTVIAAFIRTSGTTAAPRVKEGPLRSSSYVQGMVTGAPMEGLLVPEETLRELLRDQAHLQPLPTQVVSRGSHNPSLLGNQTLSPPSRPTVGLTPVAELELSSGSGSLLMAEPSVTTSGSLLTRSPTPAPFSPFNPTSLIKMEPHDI
# Chain of ELF1 (P32519 whole entry): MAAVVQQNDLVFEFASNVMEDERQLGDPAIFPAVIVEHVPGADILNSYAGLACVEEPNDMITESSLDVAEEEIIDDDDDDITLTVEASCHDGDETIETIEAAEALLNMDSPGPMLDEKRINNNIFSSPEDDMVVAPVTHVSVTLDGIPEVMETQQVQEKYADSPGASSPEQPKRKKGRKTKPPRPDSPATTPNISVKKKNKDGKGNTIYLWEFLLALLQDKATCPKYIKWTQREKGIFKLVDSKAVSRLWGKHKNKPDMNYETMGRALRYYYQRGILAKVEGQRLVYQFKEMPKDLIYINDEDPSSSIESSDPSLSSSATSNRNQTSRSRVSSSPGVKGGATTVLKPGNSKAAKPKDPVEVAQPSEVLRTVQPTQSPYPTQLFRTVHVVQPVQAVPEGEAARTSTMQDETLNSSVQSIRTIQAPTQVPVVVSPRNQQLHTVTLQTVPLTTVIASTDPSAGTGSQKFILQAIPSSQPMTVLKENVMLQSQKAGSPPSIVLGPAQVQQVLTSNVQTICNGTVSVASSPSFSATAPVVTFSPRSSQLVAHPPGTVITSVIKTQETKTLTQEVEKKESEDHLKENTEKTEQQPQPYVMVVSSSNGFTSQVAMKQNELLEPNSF
# Chain of SPIB (Q01892 whole entry): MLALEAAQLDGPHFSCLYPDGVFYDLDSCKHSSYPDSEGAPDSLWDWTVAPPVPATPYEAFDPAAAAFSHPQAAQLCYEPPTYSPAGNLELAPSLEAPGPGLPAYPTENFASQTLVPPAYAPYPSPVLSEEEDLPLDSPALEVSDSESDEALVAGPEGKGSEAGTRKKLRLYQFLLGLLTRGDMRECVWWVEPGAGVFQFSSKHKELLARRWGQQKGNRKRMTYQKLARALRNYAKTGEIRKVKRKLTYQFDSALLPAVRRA
# Chain of ETV1 (P50549 whole entry): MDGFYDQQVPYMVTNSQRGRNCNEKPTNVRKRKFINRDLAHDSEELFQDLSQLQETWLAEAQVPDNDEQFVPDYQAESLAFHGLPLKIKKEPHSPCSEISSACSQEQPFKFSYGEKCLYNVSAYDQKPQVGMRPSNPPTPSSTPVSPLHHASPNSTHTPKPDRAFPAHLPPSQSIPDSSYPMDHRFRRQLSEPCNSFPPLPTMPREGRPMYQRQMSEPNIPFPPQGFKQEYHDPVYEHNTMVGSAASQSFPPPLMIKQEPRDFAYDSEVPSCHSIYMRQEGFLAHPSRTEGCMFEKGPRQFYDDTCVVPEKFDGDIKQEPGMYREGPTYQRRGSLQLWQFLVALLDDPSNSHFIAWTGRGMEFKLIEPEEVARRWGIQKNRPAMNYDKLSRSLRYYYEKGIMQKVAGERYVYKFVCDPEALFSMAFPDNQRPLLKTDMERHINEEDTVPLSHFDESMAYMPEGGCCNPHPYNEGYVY
# Chain of HSF1 (Q00613 whole entry): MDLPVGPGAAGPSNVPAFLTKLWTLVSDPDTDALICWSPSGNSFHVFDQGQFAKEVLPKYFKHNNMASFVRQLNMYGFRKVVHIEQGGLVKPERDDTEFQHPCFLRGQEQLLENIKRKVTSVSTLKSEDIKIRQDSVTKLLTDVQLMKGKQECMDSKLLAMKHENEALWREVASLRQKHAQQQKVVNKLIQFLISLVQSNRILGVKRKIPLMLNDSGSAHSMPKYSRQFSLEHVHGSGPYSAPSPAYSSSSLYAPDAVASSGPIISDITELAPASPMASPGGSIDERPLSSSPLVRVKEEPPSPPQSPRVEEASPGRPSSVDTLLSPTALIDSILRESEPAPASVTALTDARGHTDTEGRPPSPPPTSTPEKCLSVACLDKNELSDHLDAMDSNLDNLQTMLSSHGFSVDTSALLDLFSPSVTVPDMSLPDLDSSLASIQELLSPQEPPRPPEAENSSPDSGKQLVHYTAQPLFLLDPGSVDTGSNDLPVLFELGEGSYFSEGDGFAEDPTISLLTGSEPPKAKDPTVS
# Chain of ETV5 (P41161 whole entry): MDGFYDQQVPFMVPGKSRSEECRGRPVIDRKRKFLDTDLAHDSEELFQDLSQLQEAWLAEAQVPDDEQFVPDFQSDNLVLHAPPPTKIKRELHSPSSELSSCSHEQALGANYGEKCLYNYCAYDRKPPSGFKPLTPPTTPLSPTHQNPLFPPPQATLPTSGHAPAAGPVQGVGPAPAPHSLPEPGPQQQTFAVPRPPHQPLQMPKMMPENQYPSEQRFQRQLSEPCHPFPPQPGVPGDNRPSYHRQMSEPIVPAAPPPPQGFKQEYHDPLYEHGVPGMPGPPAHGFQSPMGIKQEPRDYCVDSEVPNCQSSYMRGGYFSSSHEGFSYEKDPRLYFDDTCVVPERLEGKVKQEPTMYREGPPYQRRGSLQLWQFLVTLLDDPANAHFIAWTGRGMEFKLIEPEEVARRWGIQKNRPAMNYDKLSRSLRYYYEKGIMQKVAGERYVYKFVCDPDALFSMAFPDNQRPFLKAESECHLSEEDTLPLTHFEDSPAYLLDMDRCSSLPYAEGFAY
sequence,measurement,setting,value
CATTCC,binding signal,FLI1,"1.29 fold enrichment (6-mer frequency, TF over GST control)"
same,binding signal,ELK1,"1.2 fold enrichment (6-mer frequency, TF over GST control)"
same,binding signal,GABPA,"1.27 fold enrichment (6-mer frequency, TF over GST control)"
same,binding signal,ERG,"1.25 fold enrichment (6-mer frequency, TF over GST control)"
same,binding signal,ELF1,"1.25 fold enrichment (6-mer frequency, TF over GST control)"
same,binding signal,EHF,"1.19 fold enrichment (6-mer frequency, TF over GST control)"
same,binding signal,SPI1,"1.25 fold enrichment (6-mer frequency, TF over GST control)"
same,binding signal,SPIB,"1.3 fold enrichment (6-mer frequency, TF over GST control)"
same,binding signal,ELK3,"1.3 fold enrichment (6-mer frequency, TF over GST control)"
same,binding signal,FEV,"1.21 fold enrichment (6-mer frequency, TF over GST control)"
same,binding signal,ETV5,"1.29 fold enrichment (6-mer frequency, TF over GST control)"
same,binding signal,HSF1,"1.67 fold enrichment (6-mer frequency, TF over GST control)"
same,binding signal,SPIC,"1.11 fold enrichment (6-mer frequency, TF over GST control)"
same,binding signal,ELF4,"1.27 fold enrichment (6-mer frequency, TF over GST control)"
same,binding signal,ELK4,"1.28 fold enrichment (6-mer frequency, TF over GST control)"
same,binding signal,ETV2,"1.31 fold enrichment (6-mer frequency, TF over GST control)"
same,binding signal,ELF3,"1.2 fold enrichment (6-mer frequency, TF over GST control)"
same,binding signal,CRX,"1.07 fold enrichment (6-mer frequency, TF over GST control)"
same,binding signal,ETV1,"1.19 fold enrichment (6-mer frequency, TF over GST control)"
